# Measurements reported in PubChem BioAssay (EPA / NIEHS).
# Calls of active or inactive are those of the source. The calls were made as follows: active = hit-call score of the fitted dose curve at least 0.9, where 1 is the maximum; inactive = score below 0.9.
# Read-out: Caspase-3 (Homo sapiens) (UniProt P42574)
# Assay: LTEA_HepaRG_CASP3: Life Technologies and Expression Analysis (LTEA) Assay for cysteine-aspartic acid protease (CASP3) using HepaRG (AID 2283477)
# Details: mRNA level, 48 h; actives raise or lower the signal
# Summary of the method: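 Differentiated HepaRG cells, plated 48 h, were treated in duplicate in serum-free induction medium for 48 h with eight half-log concentrations up to 100 uM in 0.5% DMSO. CASP3 mRNA measured by qRT-PCR, normalized to ACTB, GAPDH, POLR2A.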
# Chain of Caspase-3 (Homo sapiens) (P42574 whole entry, looked up): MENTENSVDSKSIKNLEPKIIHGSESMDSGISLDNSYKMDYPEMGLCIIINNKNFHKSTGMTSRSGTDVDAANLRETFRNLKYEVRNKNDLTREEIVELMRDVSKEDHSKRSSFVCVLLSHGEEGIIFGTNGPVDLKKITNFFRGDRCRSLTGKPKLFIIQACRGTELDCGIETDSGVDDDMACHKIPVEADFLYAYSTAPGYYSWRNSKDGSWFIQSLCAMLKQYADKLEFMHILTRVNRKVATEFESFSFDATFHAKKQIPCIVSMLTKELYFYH
Compound,outcome,AC50
COP(=O)(NC(C)=O)SC (stereo unspecified),inactive,–
CSc1nc(NC(C)C)nc(NC(C)C)n1,inactive,–
COP(=O)(OC)OC(Br)C(Cl)(Cl)Br (stereo unspecified),inactive,–
CC(=NC#N)N(C)Cc1ccc(Cl)nc1,inactive,–
CN1COCN(Cc2cnc(Cl)s2)C1=N[N+](=O)[O-],inactive,–
COc1ccc(C(=CC(=O)N2CCOCC2)c2ccc(Cl)cc2)cc1OC,inactive,–
CNC(=O)ON=C(C)SC,inactive,–
CCOP(=S)(OCC)SCCSCC,inactive,–
COP(=O)(OC)C(O)C(Cl)(Cl)Cl (stereo unspecified),inactive,–
CCOP(=O)(OCC)Oc1cc(C)nc(C(C)C)n1,inactive,–
CCC(CC)Nc1c([N+](=O)[O-])cc(C)c(C)c1[N+](=O)[O-],inactive,–
CCOP(=S)(OCC)Oc1ccc([N+](=O)[O-])cc1,inactive,–
CC(C1CC1)C(O)(Cn1cncn1)c1ccc(Cl)cc1 (stereo unspecified),inactive,–
CNC(=O)ON=C(SC)C(=O)N(C)C,inactive,–
CNC(=O)Oc1cccc2c1OC(C)(C)O2,inactive,–
CCc1cnc(C2=NC(C)(C(C)C)C(=O)N2)c(C(=O)O)c1 (stereo unspecified),inactive,–
Cc1cc(C2CC2)nc(Nc2ccccc2)n1,inactive,–
CCCSP(=O)(OCC)SCCC,inactive,–

Compound,outcome,AC50
COc1cc(OC)nc(Sc2cccc(Cl)c2C(=O)O)n1,inactive,–
CC1(C(=O)Nc2ccc(O)c(Cl)c2Cl)CCCCC1,inactive,–
CSc1nnc(C(C)(C)C)c(=O)n1N,inactive,–
CCC(=O)Nc1ccc(Cl)c(Cl)c1,inactive,–
CCOP(=O)(NC(C)C)Oc1ccc(SC)c(C)c1 (stereo unspecified),inactive,–
CC1=NNC(=O)N(/N=C/c2cccnc2)C1,inactive,–
CSC1=N[C@@](C)(c2ccccc2)C(=O)N1Nc1ccccc1,inactive,–
CC(Oc1cccc(Cl)c1)C(=O)O (stereo unspecified),inactive,–
CCCCOC(=O)c1ccccc1C(=O)O,inactive,–
CON=C(C(=O)OC)c1ccccc1CON=C(C)c1cccc(C(F)(F)F)c1,inactive,–
C#CC(C)(C)NC(=O)c1cc(Cl)cc(Cl)c1,inactive,–
CC[C@H](C)[C@H]1O[C@]2(C=C[C@@H]1C)C[C@@H]1C[C@@H](C/C=C(\C)[C@@H](O[C@H]3C[C@H](OC)[C@@H](O[C@H]4C[C@H](OC)[C@@H](NC)[C@H](C)O4)[C@H](C)O3)[C@@H](C)/C=C/C=C3\CO[C@@H]4[C@H](O)C(C)=C[C@@H](C(=O)O1)[C@]34O)O2,inactive,–
Nc1c(Cl)cc([N+](=O)[O-])cc1Cl,–,17.3 µM (active)
CC(C)N(C(=O)SCC(Cl)=C(Cl)Cl)C(C)C,inactive,–
Cc1nn(-c2cc(NS(C)(=O)=O)c(Cl)cc2Cl)c(=O)n1C(F)F,inactive,–
C[Si](Cn1cncn1)(c1ccc(F)cc1)c1ccc(F)cc1,inactive,–
CNc1cnn(-c2cccc(C(F)(F)F)c2)c(=O)c1Cl,inactive,–
C#CCC1=C(C)C(OC(=O)C2C(C=C(C)C)C2(C)C)CC1=O (stereo unspecified),inactive,–

# Read-out: Cytochrome P450 (CYP24A1), CYP24A1 (gene 1591)
# Assay: LTEA_HepaRG_CYP24A1: Life Technologies and Expression Analysis (LTEA) Assay for Cytochrome P450 (CYP24A1) using HepaRG (AID 2283478)
# Details: mRNA level, 48 h; actives raise or lower the signal
# Summary of the method: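 HepaRG cells plated 48 h, then exposed in duplicate in serum-free induction medium for 48 h to 8-point half-log series from 100 uM in 0.5% DMSO. CYP24A1 mRNA by Fluidigm qRT-PCR, normalized to ACTB, GAPDH, POLR2A; bidirectional fit versus DMSO.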
row,Compound,outcome
1,COP(=O)(NC(C)=O)SC (stereo unspecified),inactive
2,CSc1nc(NC(C)C)nc(NC(C)C)n1,inactive
3,COP(=O)(OC)OC(Br)C(Cl)(Cl)Br (stereo unspecified),inactive
4,CC(=NC#N)N(C)Cc1ccc(Cl)nc1,inactive
5,CN1COCN(Cc2cnc(Cl)s2)C1=N[N+](=O)[O-],inactive
6,COc1ccc(C(=CC(=O)N2CCOCC2)c2ccc(Cl)cc2)cc1OC,inactive
7,CNC(=O)ON=C(C)SC,inactive
8,CCOP(=S)(OCC)SCCSCC,inactive
9,CCOP(=O)(OCC)Oc1cc(C)nc(C(C)C)n1,inactive
10,CCC(CC)Nc1c([N+](=O)[O-])cc(C)c(C)c1[N+](=O)[O-],inactive
11,CCOP(=S)(OCC)Oc1ccc([N+](=O)[O-])cc1,inactive
12,CC(C1CC1)C(O)(Cn1cncn1)c1ccc(Cl)cc1 (stereo unspecified),inactive
13,CNC(=O)ON=C(SC)C(=O)N(C)C,inactive
14,CNC(=O)Oc1cccc2c1OC(C)(C)O2,inactive
15,CCc1cnc(C2=NC(C)(C(C)C)C(=O)N2)c(C(=O)O)c1 (stereo unspecified),inactive
16,Cc1cc(C2CC2)nc(Nc2ccccc2)n1,inactive
17,CCCSP(=O)(OCC)SCCC,inactive
18,COc1cc(OC)nc(Sc2cccc(Cl)c2C(=O)O)n1,inactive

row,Compound,outcome
1,CC1(C(=O)Nc2ccc(O)c(Cl)c2Cl)CCCCC1,inactive
2,CSc1nnc(C(C)(C)C)c(=O)n1N,inactive
3,CCC(=O)Nc1ccc(Cl)c(Cl)c1,inactive
4,CCOP(=O)(NC(C)C)Oc1ccc(SC)c(C)c1 (stereo unspecified),inactive
5,CC1=NNC(=O)N(/N=C/c2cccnc2)C1,inactive
6,CSC1=N[C@@](C)(c2ccccc2)C(=O)N1Nc1ccccc1,inactive
7,CC(Oc1cccc(Cl)c1)C(=O)O (stereo unspecified),inactive
8,CCCCOC(=O)c1ccccc1C(=O)O,inactive
9,CON=C(C(=O)OC)c1ccccc1CON=C(C)c1cccc(C(F)(F)F)c1,inactive
10,C#CC(C)(C)NC(=O)c1cc(Cl)cc(Cl)c1,inactive
11,CC[C@H](C)[C@H]1O[C@]2(C=C[C@@H]1C)C[C@@H]1C[C@@H](C/C=C(\C)[C@@H](O[C@H]3C[C@H](OC)[C@@H](O[C@H]4C[C@H](OC)[C@@H](NC)[C@H](C)O4)[C@H](C)O3)[C@@H](C)/C=C/C=C3\CO[C@@H]4[C@H](O)C(C)=C[C@@H](C(=O)O1)[C@]34O)O2,inactive
12,Nc1c(Cl)cc([N+](=O)[O-])cc1Cl,inactive
13,CC(C)N(C(=O)SCC(Cl)=C(Cl)Cl)C(C)C,inactive
14,Cc1nn(-c2cc(NS(C)(=O)=O)c(Cl)cc2Cl)c(=O)n1C(F)F,inactive
15,C[Si](Cn1cncn1)(c1ccc(F)cc1)c1ccc(F)cc1,inactive
16,CNc1cnn(-c2cccc(C(F)(F)F)c2)c(=O)c1Cl,inactive
17,C#CCC1=C(C)C(OC(=O)C2C(C=C(C)C)C2(C)C)CC1=O (stereo unspecified),inactive
